Data reported in PubChem BioAssay (NCI).
The panel holds about 83,000 compounds, 20% with a hit somewhere; the sample as a whole holds those more often.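 48-hour exposure, single concentration, 96-well plates; percent growth endpoint where 0 means no net growth. Active: below 10.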 Unmarked numbers belong to inactive results. Active and inactive are the calls of the source.

Each compound was assayed on HS 578T breast (assay: NCI-60 one-dose screen, 48 h (100 = growth as untreated, 0 = no growth, -100 = all killed)). Settings: 10 µM unless noted.

| Compound | growth |
| --- | --- |
| CCOP1(=O)CC(C)=C(Cl)C(P(=O)(O)O)C1 (stereo not given) | 107% |
| O=C(O)CC1Cc2ccccc2C1C(=O)O (stereo not given) | 104% |
| Nc1cc2c(cc1Br)[nH]c(=O)c1ccccc12 | 73.3% |
| CCc1ccc(C(=Nc2ccc(N(C)C(=O)CN3CCN(C)CC3)cc2)c2c(O)[nH]c3ccc(C(=O)OC)cc23)cc1 | -48.7% (active) |
| O=C1CSC(c2ccccc2Cl)N1c1nnc(-c2ccncc2)o1 (stereo not given) | 109% |

These compounds were tested on NCI/ADR-RES ovarian in the same assay as above. Settings: 10 µM unless noted.

| Compound | growth |
| --- | --- |
| COc1nc(OC)nc(-c2cc(C(=O)c3ccc(Br)cc3)n3cc(C)cc(C)c23)n1 | 58.7% |
| CC(=O)OCC(=O)[C@@]1(O)[C@H](C)C[C@H]2[C@@H]3C=C(C)C4=Cc5c(cnn5-c5ccc(F)cc5)C[C@]4(C)[C@H]3[C@@H](O)C[C@@]21C | 18.6% |
| Brc1c(-c2ccncc2)nc2n1CCS2 | 107% |
| CC(=O)/C(=C\c1c(-c2ccccc2)[nH]c2ccccc12)S(=O)(=O)c1ccccc1 | -5.66% (active) |
| COc1ccc(/C=N/c2cc(C(C)(C)C)nn2-c2ccccc2)cc1 | 118% |
| CCC1(CC)C(OC)NC(Br)=C(C#N)C1(C#N)C(N)=O (stereo not given) | 124% |
| COc1ccc(CN2C(=O)/C(=C\C(=O)c3ccc(OCCN4CCCC4)cc3)c3ccccc32)cc1 | 85.8% |
| COc1ccc(/C=C2\SC(=O)N(Cc3cc(=O)oc4ccc(OC)cc34)C2=O)cc1 | 95.7% |
| c1cc(C2CCCCC2)ccc1OCCCCCCN1CCNCC1 | 54.1% |
| COc1cc(/C=C/C(=O)/C=C(/C=C/c2ccc(OC(C)=O)c(OC)c2)OB(F)F)ccc1OC(C)=O | 43.6% |
